PLAP act: activators of human placental alkaline phosphatase; P05187; 96,000 compounds, 1.2% hits; purified PLAP enzyme, luminescent substrate read-out; active compounds read high; activation fold at 20 µM; in the data active = activation fold above about 2
Target sequence (P05187 whole entry, looked up): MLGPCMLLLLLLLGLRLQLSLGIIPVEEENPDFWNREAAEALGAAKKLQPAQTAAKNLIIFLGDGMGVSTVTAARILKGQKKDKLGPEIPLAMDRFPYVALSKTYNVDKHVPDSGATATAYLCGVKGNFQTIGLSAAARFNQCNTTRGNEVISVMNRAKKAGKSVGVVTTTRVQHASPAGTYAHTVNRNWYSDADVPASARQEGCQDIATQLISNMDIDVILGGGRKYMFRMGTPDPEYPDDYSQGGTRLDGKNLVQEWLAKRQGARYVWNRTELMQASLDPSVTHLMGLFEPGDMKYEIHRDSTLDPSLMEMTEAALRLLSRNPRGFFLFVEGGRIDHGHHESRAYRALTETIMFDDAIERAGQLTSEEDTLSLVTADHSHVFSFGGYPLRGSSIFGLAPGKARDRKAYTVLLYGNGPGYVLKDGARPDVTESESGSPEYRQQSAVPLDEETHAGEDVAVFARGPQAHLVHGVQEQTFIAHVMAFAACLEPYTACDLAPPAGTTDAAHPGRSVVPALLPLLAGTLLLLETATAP
CYP2C9 inhib: blocks human cytochrome P450 2C9. P11712. CYP2C9 Supersomes, luciferin-H conversion, luminescence. inhibition, % at 5 µM. 96,000 compounds, 20% hits;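 active = blocking of liver enzyme CYP2C9 beyond about 50% at 5 µM, limit read from the data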
CYP2C19 act: cytochrome P450 2C19 (human) activation; activation factor at 5 µM; AID 1025; P33261; recombinant CYP2C19, luciferin-H EGE luminescence; active compounds read high; 0 = fully inhibited enzyme, 1 = untreated enzyme; 96,000 tested, under 10 active;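 active = activation factor of at least 2 at 5 µM in the primary screen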;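 also: 0 = wells with 2.5 mM tranylcypromine and 1 = vehicle-only wells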
CYP2C19 inh: human CYP2C19 inhibition; P33261; CYP2C19 Supersomes, luciferin-H EGE luminescence, 30 min; inhibition, % at 5 µM; 96,000 compounds, 21% hits; AID 778;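 active = CYP2C19 inhibition above a set limit at 5 µM in the primary screen, cut at about 50% in these data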;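 also: plate controls were negative control wells for no effect and 2.5 mM tranylcypromine positive control for full effect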
CYP2C9 activ: CYP2C9 (human) activation | P11712 | recombinant CYP2C9, luciferin-H conversion, luminescence; active compounds read high; factor 1 = untreated enzyme, 0 = blocked | activation factor at 5 µM | 96,000 compounds, 1.4% hits;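 active = activation factor of 2 or more for CYP2C9 at a 5 µM dose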;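 also: 0 = sulfaphenazole-blocked wells and 1 = vehicle-only wells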
* hit, by the source's call. Sampled rows, rich in hits. Any-hit rate of the full collection: about 31%.

SMILES	PLAP act	CYP2C9 inhib	CYP2C19 act	CYP2C19 inh	CYP2C9 activ
O=C(COc1ccc2ccccc2c1CN1CCOCC1)N1CCc2ccccc21	1.7	24	0.7	26	0.8
Cc1ccc(NC(=S)N/C(=N/S(=O)(=O)c2ccccc2)c2ccccc2)cc1	1	82*	0.8	20	0.2
NC(=O)c1oc2ccccc2c1NC(=O)CN1CCCCC1	1.1	-38	1	-2	1.4
CCC(C)(C)n1nnnc1C(c1ccc2ncccc2c1)N1CCN(c2nc3ccccc3s2)CC1 (configuration not stated)	1.6	88*	0.9	7	0.1
COc1ccc(OC)c(C(=O)CN2CCN(S(=O)(=O)c3ccc(Br)cc3)CC2)c1	1.6	58*	0.2	83*	0.4
C=CCn1c(SCC(N)=O)nnc1-c1ccccc1O	0.9	-30	0.9	6	1.3
Cc1cc(OCC(=O)N2CCc3ccccc3C2)c2c(-c3ccccc3)cc(=O)oc2c1	1.7	97*	0.1	86*	0
COc1ccccc1COCC(O)CNCC1(N2CCCCC2)CCCCC1 (configuration not stated)	1	5	1	1	1
CC(C)(C)SCCNC(=O)c1ccc(NS(C)(=O)=O)cc1	1.1	20	1.1	-13	0.8
Cc1ccc2c(c1)N(CC(=O)NC1CCCc3ccccc31)C(=O)CO2 (configuration not stated)	1	2	0.5	47	1
CCCNC(=O)c1ccc2c(c1)C1C3CCC(C3)C1C(c1ccccc1)N2 (configuration not stated)	2.6*	100*	0.1	89*	0
O=C(NCCc1ccccc1)C1CCCN(S(=O)(=O)c2cccs2)C1 (configuration not stated)	0.9	86*	0.5	45	0.1
CCOc1ccc(-n2cc(C(=O)N3CCCCCC3)c3cc(OC)c(OC)cc3c2=O)cc1	1.2	37	0.8	16	0.6
N#Cc1ccc2ccn(CC(=O)NCc3ccccc3)c2c1	1.1	59*	0.1	87*	0.4
CCCN(CC1CC1)S(=O)(=O)c1ccc(S(N)(=O)=O)cc1	1.2	43	0.3	66*	0.6
Cc1noc(/C=C/N(C)C)c1S(=O)(=O)N1CCCC(C(=O)NC(C)c2ccccc2)C1 (configuration not stated)	1.5	68*	0.7	34	0.3
O=C(CSc1nnnn1C1CC2CCC1C2)Nc1ccnc2ccccc12 (configuration not stated)	0.9	29	0.8	22	0.7
O=S(=O)(N1CCCCC1)N1CCCN(S(=O)(=O)N2CCCCC2)CC1	1.3	50*	0.7	25	0.5
CCc1nc2c(C#N)c(-c3ccc(Cl)cc3)ccn2n1	1.1	48	0.8	21	0.5
Cn1nc(-c2ccc(Cl)cc2)c2cc(C(=O)NC3CC3)sc21	1	-1	1	4	1
COc1ccc(C(=O)Nc2ccccc2)cc1S(=O)(=O)Nc1cc(C)on1	1.2	8	1	-4	0.9
COCCOC(=O)C1=C(C)N=C2SCCC(=O)N2C1/C=C/c1ccccc1 (configuration not stated)	1.2	93*	0.2	81*	0.1
COc1ccc(OC)c(C2CC(=O)N3CN(c4ccccc4F)CSC3=C2C#N)c1 (configuration not stated)	1	89*	0.5	47	0.1
O=c1[nH]c2c(s1)C(c1ccco1)C1C3CCC(C3)C1S2 (configuration not stated)	1.1	38	0.2	83*	0.6
CC(C)C(=O)Nc1cccc(C(=O)NCCc2ccc(S(N)(=O)=O)cc2)c1	1	75*	0.9	6	0.3
SMILES	PLAP act	CYP2C9 inhib	CYP2C19 act	CYP2C19 inh	CYP2C9 activ
CCS(=O)(=O)n1nc(-c2ccco2)nc1SC	1.1	37	0.7	35	0.6
COC(=O)c1cc(OC)c(OC)cc1NC(=O)c1ccc(OC)c(OC)c1	0.8	-11	0.9	9	1.1
CCC(NS(=O)(=O)c1ccc(C)cc1)C(=O)Nc1ccc(NC(C)=O)cc1 (configuration not stated)	1	46	0.3	70*	0.5
CC1(C)CC(CCNC(=O)c2ccc(-n3cnnn3)cc2)CC(C)(C)N1	0.9	13	1	-3	0.9
Cc1cccc(N2CC(C(=O)Nc3ccc4c(c3)OCO4)CC2=O)c1C (configuration not stated)	0.9	1	1	2	1
CC(=O)Nc1ccc(S(=O)(=O)N(Cc2ccco2)CC2CCCO2)cc1 (configuration not stated)	1.4	42	0.3	73*	0.6
C=CCNC(=O)CCCCCNS(=O)(=O)c1ccc(OC)cc1	1.2	11	0.6	36	0.9
CCn1nc(C(=O)NC2=NCCS2)c2ccccc2c1=O	1.6	21	0.9	12	0.8
COC(=O)C1=C(C)N(c2ccccc2)/C(=C/c2cccs2)C1=O	1	11	1	0	0.9
COc1cccc(N2CC(C(=O)Nc3ccc(C(=O)OC(C)C)cc3)CC2=O)c1 (configuration not stated)	1.1	71*	0.5	51*	0.3
Cc1cc(=O)n2nc(N3CCC(C(=O)N4CCN(Cc5ccccc5)CC4)CC3)sc2n1	1.3	1	1	5	1
CCn1c(CNC(=O)Cc2ccc(OC)cc2)nnc1SCC(=O)Nc1nccs1	1.1	-8	1	4	1.1
Cc1ccccc1N/C(SCc1ccc(Cl)cc1)=C(/C#N)C(=O)NCc1ccco1	1.1	55*	0.2	85*	0.4
Cc1ccc(C(=O)C(OC(=O)CN2C(=O)c3ccccc3C2=O)c2ccccc2)cc1C (configuration not stated)	1	-96	0.7	26	2*
CN(C)c1nc(N2CCN(c3ccc(F)cc3)CC2)c(C#N)c(=O)o1	1.3	-119	0.2	82*	2.2*
Cc1cccc(-c2nc(CS(=O)CC(=O)NCc3cccs3)c(C)o2)c1 (configuration not stated)	1.7	60*	0.6	37	0.4
Cc1csc(NC(=O)CCSCCc2ccccn2)n1	0.8	41	0.4	61*	0.6
CCOC(=O)c1ccc(N2C(=O)CC(N(C)CCc3ccc(OC)c(OC)c3)C2=O)cc1 (configuration not stated)	1.4	55*	0.3	73*	0.4
CCc1ccc(NC2=CC(=O)CC(c3ccco3)C2)cc1 (configuration not stated)	0.8	53*	0.5	54*	0.5
Cc1ccc(SCCC(=O)Nc2c(C)n(C)n(-c3ccccc3)c2=O)cc1	1.1	32	1.1	-6	0.7
Cc1sc(NC(=O)CN(Cc2ccc(F)cc2)C(=O)C(C)C)c(C(N)=O)c1C	1	26	0.5	51*	0.7
CCOC(=O)Nc1c(O)ccc2oc(C)c(-c3ccccc3)c12	1	24	0.8	21	0.8
CCOC(=O)CCNC(=O)CNC(=O)OCc1ccccc1	0.9	8	0.9	7	0.9
COCCCNC(CC(=O)Nc1ccc(OC)cc1OC)C(=O)O (configuration not stated)	1.2	-25	1.2	-21	1.3
CCOc1ccccc1Nc1ccc(C(=O)O)cc1NC(C)=O	1	-1	1	1	1

High-throughput results from PubChem BioAssay.
